A selection: hits, their analogues and other compounds. The true share with any hit is near 12%.
HP1b chromo inh = HP1-beta chromodomain-methylated histone interaction inhibition; P83916; AlphaScreen HP1-beta / biotin-H3K9me3 peptide binding; Potency, µM (highest dose often 114 µM), inactives show at the highest dose activity change, negative = inhibition, usual class: inhibitors; 0.56% of 390,000 active; AID 540317; also: nearly all actives have a fitted effect of over 70% in size
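HP1-beta protein (50 nM final) preincubated 30 min at room temperature with biotinylated H3(1-18)K9me3 peptide (50 nM) in PBS pH 7.4, 0.01% Tween-20, then compound added for 30 min. AlphaScreen streptavidin donor/nickel chelate acceptor beads (10 ug/mL final), 30 min dark, luminescence read.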
Sfp inh = inhibitors of Bacillus subtilis Sfp phosphopantetheinyl transferase | Q9F4F7 | Biochemical Sfp PPTase activity, qHTS | Potency, µM, inactives show largest response in the series, negative = inhibition, hits mostly inhibitors | 3.5% of 310,000 active | AID 1490;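 also: the enzyme is Sfp with the accession as filed and its product quenches rhodamine fluorescence; 0% = enzyme reaction without inhibitor and -100% = no enzyme wells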
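Buffer: 50 mM Hepes-Na pH 7.6, 10 mM MgCl2, 0.01% Nonidet P-40, 0.01% BSA. Enzyme 15 nM, pre-exposed to compound 15 min; substrates then added and fluorescence change tracked over 30 min.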
L3MBTL1 inh = inhibitors of human L3MBTL1; Potency, µM (doses to about 57.1 µM), inactives show top-dose activity, negative = inhibition, usual class: inhibitors; AlphaScreen L3MBTL1–H3K9me1 peptide binding; Q9Y468; AID 485360; 0.66% of 230,000 active; also: % is scaled to controls: 0 for no effect and ±100 for the full control effect; nearly all actives have a fitted effect of over 60% in size
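AlphaScreen assay: L3MBTL1 (50 nM final) was preincubated 30 min at room temperature with biotinylated H3(1-15)K9me1 peptide (75 nM final), then 30 min with library compounds; streptavidin donor and nickel chelate acceptor beads (10 ug/mL final) added, 30 min dark.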
JMJD2A Tudor inh = inhibitors of human JMJD2A Tudor domain; O75164; AlphaScreen JMJD2A-Tudor / H3K4me3 peptide binding; Potency, µM (highest dose often 114 µM), for the others: at the top dose activity change, negative = inhibition, actives largely listed as inhibitors; 4.4% of 390,000 active; AID 504339; also: % is scaled to controls: 0 for no effect and ±100 for the full control effect; nearly all actives have a fitted effect of over 50% in size
BAZ2B block = inhibitors of human BAZ2B bromodomain. Q9UIF8. AlphaScreen BAZ2B-H3K14Ac peptide displacement. Potency, µM (highest dose often 114 µM), without a hit: at the highest dose activity change, negative = inhibition, hits mostly inhibitors. 4.4% of 360,000 active; also: % is scaled to controls: 0 for no effect and ±100 for the full control effect; nearly all actives have a fitted effect of over 60% in size
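In this displacement format the biotinylated H3(5-23) peptide acetylated at Lys14 serves as ligand at 50 nM, with BAZ2B at 50 nM in PBS pH 7.4 containing 0.01% Tween-20. Donor and acceptor beads are 10 ug/mL final.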
G9a block = G9a (human) methyltransferase inhibition | Q96KQ7 | G9a H3K9 monomethylation, AlphaScreen, 2 h | Potency, µM (doses to about 102 µM), without a hit: top-dose activity, negative = inhibition, most hits filed as inhibitors | 8.8% of 350,000 active | AID 504332; also: % is scaled to controls: 0 for no effect and ±100 for the full control effect; nearly all actives have a fitted effect of over 75% in size
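Enzyme 20 nM + cpd, 15 min RT; add b-H3K9 pep 500 nM / SAM 20 uM; 2 h RT; anti-H3K9me1 Ab 0.5 ug/mL + SA donor / anti-rabbit acceptor beads 20 ug/mL each, 10 min; AlphaScreen read.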
The depositor's hits bear a star; ? = inconclusive; / = no result given; ! = repeats disagree; [ ] = another dose, or the depositor's remark. Calls follow the shape of the dose curve; as a rule, active = well fitted curve in the direction sought with a large enough effect; inconclusive = small, poorly fitted or top-dose-only effect, or another doubt; inactive = no such curve, though single readings can be large; an effect the other way counts as inactive or inconclusive. Potency is read from the fitted curve at half-maximal effect.

SMILES	HP1b chromo inh	Sfp inh	L3MBTL1 inh	JMJD2A Tudor inh	BAZ2B block	G9a block
CC(C)c1ccc(-c2c(C#N)c(N)nc3c2CCCCC3)cc1	42%	5%	/	-17%	4%	1.8µM*
CCn1cc([N+](=O)[O-])c(C(=O)N2N=C(c3ccc(O)c(OC)c3)CC2c2ccccc2O)n1 (stereo not given)	-21%	8%	-1%	-28%	-6%	40µM*
CN(Cc1ccccc1)C(=O)c1ccc(NC(=O)Cc2ccc(NC(=O)C3CCN(C(=O)C4CCCC4)CC3)cc2)cc1	28%	/	/	-16%	/	/
O=C(CBr)Nc1c2c(nn1-c1ccccc1)CSC2	34%[57 µM]	-14%	/	-27%	-15%[57.1 µM]	22µM*
CC1=NN(c2ccccc2)C(=O)/C1=C/c1ccc(Cl)cc1	?	-23%	?	?	?	40µM*
Cc1cc(C(c2nnnn2Cc2ccccc2)N2CCOCC2)c(C)n1-c1ccc2c(c1)OCO2 (stereo not given)	?	28µM*	-17%	?	?	40µM*
Cc1ccc(-n2nc(C(=O)N(C)c3ccc(C)c(C)c3)c3c4ccccc4n(C)c3c2=O)cc1	5%	/	/	-28%	/	-42%[59 µM]
COc1ccc(C(=O)NCCS(=O)(=O)NCc2ccco2)cc1	28%	/	?	-19%	-19%	?
CCOc1ccc(N=Nc2ccc(N)cc2N)cc1	/	-10%	/	/	/	?
COc1ccc(NC(=O)CN(Cc2ccccc2)S(=O)(=O)c2ccc3nc(C)sc3c2)cc1	26%	/	/	-12%	-7%	20%[59 µM]
Cc1ccc(/C=C2\SC(=S)N(CCC(=O)NCCCN3CCOCC3)C2=O)cc1	11%	14%	/	-36%	-24%	-14%
S=C(NCCc1ccc(Cl)cc1)NCc1ccco1	-14%	?	-9%	-32%	-35%	50µM*
CSCC[C@H](N)C(=O)N[C@@H](CO)C(=O)N[C@@H](CCCN=C(N)N)C(=O)N1CCC[C@H]1C(=O)N[C@@H](C)C(=O)N[C@@H](CS)C(=O)N1CCC[C@H]1C(=O)N[C@@H](CC(N)=O)C(=O)N[C@@H](CC(=O)O)C(=O)N[C@@H](CCCCN)C(=O)N[C@@H](Cc1ccc(O)cc1)C(=O)N[C@@H](CCC(=O)O)C(=O)O	/	2%	/	/	/	/
O=c1cccccc1NCc1ccccc1	31%	22µM*	/	4%	12%	10µM*
CN1/C(=C/c2cccc[n+]2CCO)Sc2ccccc21	-13%	-1%	3%	?	56µM*	45µM*
CC(C)CC(=O)Nc1cccc(-c2nc3ncccc3o2)c1	23%	14%	/	-5%	3%	16%
O=S(=O)(c1cccc(Cl)c1Cl)N1CCCCC1	55%	13%	0%	37%	37%	3%[59 µM]
CSCCC1NC(=O)N(CC(=O)Nc2ccc3c(c2)OCCO3)C1=O (stereo not given)	25%	/	-2%	-17%	/	/
Cc1ccc(N(CC(=O)NCc2ccc(F)cc2)C(=O)CCC(=O)Nc2ccccn2)cc1C	10%	8%	/	79µM*	3%	15%[59 µM]
CCN(CC)C(=O)c1ccccc1NC(=O)c1cccc(S(=O)(=O)N(CC)CC)c1	30%	5%	4%	-5%	4%	6%
COc1cc(OC)c(OC)cc1CN1CCN(Cc2ccco2)CC1	-11%	-9%	5%	22µM*	79µM*	35µM*
COc1cc(NC(=O)c2ccccc2Cl)c2ncccc2c1	112%	-11%	18%	89%	31%	148%
c1ccc(Nc2c(-c3ccco3)nc3ccccn23)cc1	-19%	-6%	-4%	-34%	50µM*	?
O=C1CSC(=S)N1/N=C/C=C/c1ccccc1	?	-8%	-25%	?	?	40µM*
N#Cc1nc(Cc2cccc3ccccc23)oc1NCCN1CCOCC1	-16%	0%	/	-35%	-37%	-6%[59 µM]
SMILES	HP1b chromo inh	Sfp inh	L3MBTL1 inh	JMJD2A Tudor inh	BAZ2B block	G9a block
COc1cc(C(C)=O)ccc1O	32%	/	2%	-16%	8%	-4%[12.7 µM]
COc1ccc(CNC(=O)CN2CCN(S(=O)(=O)c3c(C)c(C)cc(C)c3C)CC2)cc1OC	0%	/	-5%	-28%	/	/
O=[N+]([O-])c1ccccc1-c1ccc(C(=S)N2CCCC2)o1	?	7.9µM*	?	56µM*	40µM*	10µM*
CCCCSCc1nc2ccccn2c1Br	62%	-2%	-20%	-8%	-37%	13µM*
O=C(NCc1ccco1)c1cc([N+](=O)[O-])ccc1N1CCCCC1	-30%	7%	-11%	?	?	?
CCc1n[nH]c(=S)n1/N=C/c1ccc(NC(C)=O)cc1	-24%	-13%	0%	5µM*	?	8.9µM*
Cc1ccc(-c2cc(C(=O)OCC(=O)NC3CC3)c3ccccc3n2)cc1	36%	/	3%	0%	11%	-7%[2.33 µM]
COC(=O)C1=C(C(=O)OC)[C@@H]2N(C)c3ccc(OC)cc3[C@@]23C[C@@H](C(=O)OC)N(S(=O)(=O)c2ccc(Br)cc2)C3=N1	/	13%	/	/	/	/
COC(=O)c1cccc(N2CCCC2=O)c1	19%	-6%	/	-1%	-22%	13%
O=C(O)c1cccc(-n2c(/C=C/c3ccc([N+](=O)[O-])cc3)nc3ccccc3c2=O)c1	7%	8%	-2%	-25%	-30%	71µM*
Cc1oc(-c2ccc3c(c2)OCCO3)cc1C(=O)NCC(=O)O	-9%	-20%	26%	?	7%	/
O=C1C=C(c2ccc(-c3ccccc3)cc2)C[C@@H](c2ccc3c(c2)OCO3)C1	33%	/	5%	-11%	2%	5%[0.501 µM]
CCOC(=O)c1c(NC(=O)c2ccoc2C)sc(C(=O)N(C)C)c1C	-8%	-9%	/	?	8%	32µM*
C=C1c2cc(C)ccc2NC(=O)N1c1ccccc1	14%	-9%	1%	-8%	0%	32µM*
CC1CCN(Cc2c(O)ccc3c(=O)c(Oc4ccccc4Cl)c(C(F)(F)F)oc23)CC1	20%	/	/	-4%	2%	6%[59 µM]
CC1=CS/C(=C(/C#N)C(=O)NCc2ccco2)N1c1ccccc1	49%	2%	/	-1%	9%	-23%
N#CC1=C(SCC(=O)Nc2ccc(C(=O)O)cc2)NC(=O)CC1c1ccco1 (stereo not given)	5%	32µM*	?	-21%	-21%	/
O=C(CCCCCNC(=O)N1CCn2c1nc1ccccc12)NCc1ccc(F)cc1	46%	15%	/	-7%	-17%	58%
CCCCOc1ccc(C(=O)N/C(=C/C=C/c2ccccc2)C(=O)NC)cc1	7%	?	-9%	-31%	-29%	-50%
C#CCOCCOCCOCCNc1nc(N2CCN(C(=O)[C@H](CCCCN)n3cc(C(N)COC(=O)C(F)(F)F)nn3)CC2)nc(N2CCN(C(=O)[C@H](CCCCN)n3cc(C(N)CC(C)C)nn3)CC2)n1 (stereo not given in full)	/	11%	/	/	79µM*	?
CC1NC(=O)NC1CCCCCC(=O)Nc1ccc(F)c(Cl)c1 (stereo not given)	1.1µM*	20%	0.32µM*	?	0.79µM*	1µM*
